Here are results for 21 molecules from PubChem BioAssay.

The target in assay [1] is NAD(+) hydrolase SARM1 (Homo sapiens) (UniProt Q6SZW1). As to the kind of experiment: blocking NAD cleavage by SARM1 SAM-TIR – cell lysate, NAD-Glo luminescence (AID 1508614;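 active = compound whose remaining NAD level is above about 45 nM, limit read from the data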;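 note: higher remaining NAD means stronger inhibition of SARM1 NADase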). Particulars: SAM-TIR HEK293T lysate NADase, at 1 µM, hits give high values.
The nature of assay [2]: galactose survival enhancers in mitochondrial complex I cybrids – cell-based, galactose medium, ATP luminescence, primary screen (AID 1645843;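 active = z-score of at least 1.8 in each of two replicates, scored against plate mean and spread of sample wells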;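 note: positive z means more ATP and so rescue of galactose-driven cybrid death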). The following applies: complex I mutant cybrid cells, 72 h, hits give high values.
Assay [3] deals with F380Y. As to the kind of experiment: BK channel mutant inhibitors and activators – cell-based, U2OS BacMam, thallium flux, beta subunits, selectivity assay, profiling panel (AID 1259406).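 Note: initial slope of Thallos dye fluorescence rise after thallium is added; log ratio against the mean of 0.3% DMSO vehicle wells on the same plate.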 Particulars: U2OS BacMam BK variants, at 30 µM.
Assay [4] relates to F380Y/beta1. Described as above. The following applies: U2OS BacMam BK variants, at 30 µM.
Assay [5] addresses Mitogen-activated protein kinase 7 (Homo sapiens) (UniProt Q13164). The assay can be described thus: Gal4-ERK5 driven luciferase induction – cell-based, HTS, primary screen (AID 1508626;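 active = luciferase signal above three times the same-plate solvent-only control wells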;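 note: luciferase driven by Gal4-ERK5 fusion binding five Gal4 sites before minimal TATA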). The following applies: HeLa Gal4-ERK5 transactivation, 18 h, at 5 µM, hits give high values.

The structures appear in SMILES notation. Where “and” joins values, the source holds several entries; their conditions need not be identical. Equal entries are not always repeated. Values without a mark were called inactive. Calls of active or inactive are those of the source.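 Rule for the calls, unless noted: active = thallium flux through the channel raised or lowered by more than 3 SD from vehicle-only wells, actives on both sides; inactive = the rest.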

Sequence of Mitogen-activated protein kinase 7 (Homo sapiens) (Q13164 whole entry, looked up, the tested form may be a part): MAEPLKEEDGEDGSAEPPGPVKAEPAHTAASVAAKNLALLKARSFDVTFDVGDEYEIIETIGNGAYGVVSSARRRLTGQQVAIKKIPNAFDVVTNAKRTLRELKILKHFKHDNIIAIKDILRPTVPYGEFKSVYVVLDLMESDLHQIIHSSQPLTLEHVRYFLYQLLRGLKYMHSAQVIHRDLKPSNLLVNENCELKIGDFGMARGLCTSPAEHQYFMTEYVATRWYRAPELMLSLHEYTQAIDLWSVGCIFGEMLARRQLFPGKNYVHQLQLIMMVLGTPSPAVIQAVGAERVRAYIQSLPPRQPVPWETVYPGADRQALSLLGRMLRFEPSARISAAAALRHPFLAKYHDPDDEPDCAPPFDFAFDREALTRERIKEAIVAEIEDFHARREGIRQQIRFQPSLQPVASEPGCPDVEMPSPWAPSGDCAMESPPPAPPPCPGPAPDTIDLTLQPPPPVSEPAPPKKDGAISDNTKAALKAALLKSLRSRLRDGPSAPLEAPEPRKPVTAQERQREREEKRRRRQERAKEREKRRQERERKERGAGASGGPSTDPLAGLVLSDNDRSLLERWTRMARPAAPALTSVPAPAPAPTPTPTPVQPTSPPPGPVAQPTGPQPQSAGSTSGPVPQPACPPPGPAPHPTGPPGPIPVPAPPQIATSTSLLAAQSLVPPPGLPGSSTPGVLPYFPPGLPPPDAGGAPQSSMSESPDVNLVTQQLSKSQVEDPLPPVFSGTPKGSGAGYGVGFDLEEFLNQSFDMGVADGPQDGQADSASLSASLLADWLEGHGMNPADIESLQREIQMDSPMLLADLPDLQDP
Sequence of NAD(+) hydrolase SARM1 (Homo sapiens) (Q6SZW1 whole entry, looked up): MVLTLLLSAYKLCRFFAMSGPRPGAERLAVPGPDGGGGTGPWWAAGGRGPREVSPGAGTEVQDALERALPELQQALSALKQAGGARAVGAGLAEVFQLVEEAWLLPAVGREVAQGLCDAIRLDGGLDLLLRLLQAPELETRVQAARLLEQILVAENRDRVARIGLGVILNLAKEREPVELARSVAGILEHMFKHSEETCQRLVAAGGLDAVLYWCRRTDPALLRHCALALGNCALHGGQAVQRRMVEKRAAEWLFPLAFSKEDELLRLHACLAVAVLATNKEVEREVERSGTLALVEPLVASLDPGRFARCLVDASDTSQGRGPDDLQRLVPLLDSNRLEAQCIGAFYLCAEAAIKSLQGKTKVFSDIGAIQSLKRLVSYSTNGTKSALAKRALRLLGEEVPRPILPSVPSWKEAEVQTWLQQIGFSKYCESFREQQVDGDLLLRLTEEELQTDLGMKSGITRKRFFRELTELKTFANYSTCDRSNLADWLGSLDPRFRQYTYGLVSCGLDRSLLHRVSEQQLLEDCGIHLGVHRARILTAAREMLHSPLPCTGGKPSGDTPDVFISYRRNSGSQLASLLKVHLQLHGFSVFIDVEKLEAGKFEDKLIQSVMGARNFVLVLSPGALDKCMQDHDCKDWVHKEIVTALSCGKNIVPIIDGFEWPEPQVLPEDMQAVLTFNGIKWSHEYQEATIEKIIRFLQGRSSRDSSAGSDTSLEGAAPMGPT

With `OCc1cccnc1`, the remaining NAD in assay [1] was 10 nM. The z-score in assay [2] was 0.275. Moreover, the log fold change Tl+ flux in assay [3] was -0.0134; in assay [4], -0.0115.
Consider `COc1ccccc1OCC(O)CN1CCN(CC(=O)Nc2c(C)cccc2C)CC1` (configuration not stated), for which, in assay [1], the remaining NAD is 10 nM. Also, the luciferase signal in assay [5] was 56 AU. For the same molecule, in assay [2], the z-score is -0.345 and -0.115 and 0.005. Further, the log fold change Tl+ flux in assay [3] was 0.091; in assay [4], 0.0232.
On to `CC(C)(C#N)c1cc(Cn2cncn2)cc(C(C)(C)C#N)c1`, for which the remaining NAD in assay [1] is 10 nM. Further, the z-score in assay [2] was 0.695 and 0.735. Also, the log fold change Tl+ flux was 0.0287 in assay [3] and 0.000378 in assay [4].
`CN(C/C=C/C#CC(C)(C)C)Cc1cccc2ccccc12`: the remaining NAD in assay [1] is 10 nM. In addition, the luciferase signal in assay [5] is 52 AU. Further, in assay [2], the z-score was -1.48. In addition, the log fold change Tl+ flux in assay [3] was -0.0709; in assay [4], -0.00172.
For `CCc1oc2ccccc2c1C(=O)c1cc(Br)c(O)c(Br)c1`, in that order: 10 nM, 52 AU, -1.42, 0.395 (active) and 0.958 (active).
In the same order, the values of `Cc1ncc([N+](=O)[O-])n1CC(O)CCl` (configuration not stated) are 10 nM, 36 AU, 0.42, -0.0142 and -0.0206.
`COC1=C(OC)C(=O)C(CCCCCCCCCCO)=C(C)C1=O`: in assay [1], the remaining NAD was 10 nM. Moreover, the z-score in assay [2] was -1.85 and -2.1. For the same molecule, the log fold change Tl+ flux in assay [3] was -0.163 (active); in assay [4], 0.138 (active).
In the case of `CC(C)(C)NC(=O)[C@H]1CC[C@H]2[C@@H]3CC[C@H]4NC(=O)C=C[C@]4(C)[C@H]3CC[C@]12C`, the remaining NAD in assay [1] was 10 nM. Also, the z-score in assay [2] is 0.465. Moreover, the log fold change Tl+ flux was 0.0287 in assay [3] and 0.0111 in assay [4].
For `COC(=O)C1=C(C)NC(C)=C(C(=O)OC(C)C)C1c1cccc2nonc12` (configuration not stated), in that order: 10 nM, 1.15, 0.00609 and 0.106 (active).
Take `Cc1nc2n(c(=O)c1CCN1CCC(c3noc4cc(F)ccc34)CC1)CCCC2`: in assay [1], the remaining NAD is 10 nM. Further, the z-score in assay [2] is -1.22 and -0.71. In addition, the log fold change Tl+ flux in assay [3] was 0.0311; in assay [4] it was -0.00468.
Consider `COc1cc(OC)c(C(=O)CCCN2CCCC2)c(OC)c1`, for which the remaining NAD in assay [1] is 10 nM. Further, in assay [5], the luciferase signal was 40 AU. Besides, in assay [2], the z-score was 0.65. Moreover, the log fold change Tl+ flux in assay [3] was -0.00984; in assay [4], -0.00851.
In the case of `CC1(C)O[C@@H]2C[C@H]3[C@@H]4C[C@H](F)C5=CC(=O)C=C[C@]5(C)[C@@]4(F)[C@@H](O)C[C@]3(C)[C@]2(C(=O)CO)O1`, the remaining NAD in assay [1] was 10 nM. The luciferase signal in assay [5] is 124 AU. Further, the z-score in assay [2] was -0.48 and 0.45. The figures for the log fold change Tl+ flux in assay [3] and in assay [4] were 0.2 (active) and 0.211 (active), respectively.
Consider `OCCOCCN1CCN(C2=Nc3ccccc3Sc3ccccc32)CC1`, for which the remaining NAD in assay [1] is 10 nM. For the same molecule, the luciferase signal in assay [5] was 48 AU. Besides, in assay [2], the z-score is -0.095 and 0.115. Moreover, the log fold change Tl+ flux in assay [3] was 0.134 (active); in assay [4], 0.105 (active).
Regarding `CCN(CC)CCNC(=O)c1cc(Cl)c(N)cc1OC`, the remaining NAD in assay [1] is 10 nM. For the same molecule, in assay [5], the luciferase signal is 100 AU. For the same molecule, the z-score in assay [2] was -0.285 and 0.055 and 0.595. In addition, the log fold change Tl+ flux is -0.00476 in assay [3] and -0.00572 in assay [4].
Consider `CC(=O)OCC(=O)NCCCOc1cccc(CN2CCCCC2)c1`, for which the remaining NAD in assay [1] is 10 nM. Moreover, in assay [2], the z-score is 0.45 and 0.22. Besides, the log fold change Tl+ flux is -0.0125 in assay [3] and -0.015 in assay [4].
On to `Cc1cn([C@H]2C=C[C@@H](CO)O2)c(=O)[nH]c1=O`, for which the remaining NAD in assay [1] is 21 nM. Moreover, the z-score in assay [2] was 0.32 and 1.07. For the same molecule, the log fold change Tl+ flux in assay [3] is -0.00288 and 0.0465; in assay [4] it was 0.0156 and 0.0441.
Regarding `CN1CCN(c2c(F)cc3c(=O)c(C(=O)O)cn4c3c2SCC4)CC1`, in assay [1], the remaining NAD is 10 nM. Also, in assay [2], the z-score was -0.175 and 0.05. Moreover, the results for the log fold change Tl+ flux in assay [3] and in assay [4] were 0.0311 and 0.0284, respectively.
On to `CC(C(=O)O)c1ccc(CC2CCCC2=O)cc1` (configuration not stated), for which the remaining NAD in assay [1] is 10 nM. Further, in assay [2], the z-score was 0.695 and 0.805. In addition, the log fold change Tl+ flux in assay [3] is -0.0107; in assay [4], -0.0699.
Regarding `CCN1CC(CCN2CCOCC2)C(c2ccccc2)(c2ccccc2)C1=O` (configuration not stated), in assay [1], the remaining NAD was 10 nM. The z-score in assay [2] was 0.71. Also, the values for the log fold change Tl+ flux in assay [3] and in assay [4] were 0.0128 and -0.0268, respectively.
In the same order, the values of `CC(C)(O)c1ccccc1CC[C@@H](SCC1(CC(=O)O)CC1)c1cccc(/C=C/c2ccc3ccc(Cl)cc3n2)c1` are 10 nM, 0.48, 0.278 (active) and 0.853 (active).
`CN1[C@@H]2CC[C@H]1CC(OC(=O)c1c[nH]c3ccccc13)C2` (some centres not stated): the remaining NAD in assay [1] was 10 nM. The z-score in assay [2] was -0.025 and 0.755. Besides, the figures for the log fold change Tl+ flux in assay [3] and in assay [4] were 0.0406 and 0.0426, respectively.
